Screening results: PubChem BioAssay, National Center for Advancing Translational Sciences (NCATS)
This excerpt belongs to a sample that is enriched for hits.
AmpC inh detg = AmpC beta-lactamase inhibition with detergent present; P00811; AmpC hydrolysis of nitrocefin, absorbance 480 nm, 0.01% Triton; Potency, µM (top dose mostly 114 µM), usual class: inhibitors; 370,000 compounds, 0.041% hits; AID 485294; further: nearly all actives have a fitted effect of over 25% in size
Target sequence (P00811 whole entry, looked up): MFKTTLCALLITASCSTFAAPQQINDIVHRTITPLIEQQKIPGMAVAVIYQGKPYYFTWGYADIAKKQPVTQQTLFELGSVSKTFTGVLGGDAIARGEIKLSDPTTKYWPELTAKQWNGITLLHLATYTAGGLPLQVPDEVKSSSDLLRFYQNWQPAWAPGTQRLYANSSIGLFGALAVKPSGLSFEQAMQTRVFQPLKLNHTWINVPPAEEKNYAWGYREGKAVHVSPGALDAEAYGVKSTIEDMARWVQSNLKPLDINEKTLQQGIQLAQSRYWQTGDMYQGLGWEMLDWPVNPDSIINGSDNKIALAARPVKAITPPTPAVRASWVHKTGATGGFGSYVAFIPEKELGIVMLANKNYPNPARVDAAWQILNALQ
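20 mM phosphate pH 7.0 + 0.01% (detergent screen) or 0.0001% Triton X-100; 5.3 nM AmpC reagent; cpd preinc 15 min RT; nitrocefin (800 uM stock) to start; A480 q20 s × 4 min; Activity was normalised to no-enzyme and no-compound control wells.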
SARS PLpro yeast = SARS-CoV PLP inhibition in yeast; 330,000 compounds, 0.19% hits; Potency, µM (top dose mostly 32.9 µM), actives largely listed as activators; S. cerevisiae expressing SARS-CoV PLpro, growth rescue; AID 485353; calls by dose curve; further: nearly all actives have a fitted effect of over 55% in size
Cycloheximide cs = counter-screen for Shiga toxin inhibitors: cycloheximide protein synthesis inhibition | cell reporter, cycloheximide protein synthesis inhibition counterscreen | max response, % | 300,000 compounds, 12% hits; in the data active means max response mostly above about 13%, no sharp cut-off; inactive means mostly below about 14%; further: read at 38.3 µM for the half of the compounds with a filed dose
AmpC no deterg = inhibitors of E. coli AmpC beta-lactamase without detergent. P00811. AmpC nitrocefin hydrolysis, absorbance 480 nm, 0.0001% Triton. Potency, µM (doses to about 57.1 µM), hits mostly inhibitors. 330,000 compounds, 0.52% hits. AID 485341; further: nearly all actives have a fitted effect of over 20% in size
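AmpC (5.3 nM in the dispensed reagent) in 20 mM phosphate pH 7.0 with 0.01% (detergent screen) or 0.0001% Triton X-100 was preincubated with compounds for 15 min at room temperature. Nitrocefin was then added from an 800 uM solution, and hydrolysis was followed at 480 nm.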
Shiga toxin inh = inhibitors of Shiga toxin in Vero cells. 290,000 compounds, 9.2% hits. Vero cells, Shiga toxin protein synthesis inhibition reporter. inhibition, % at 38.7 µM; in the data active means inhibition mostly above about 28%, no sharp cut-off; inactive means mostly below about 43%
AMA1 RON2 block = AMA1-RON2 (P. falciparum) interaction inhibition; AlphaScreen AMA1-biotinylated RON2 peptide binding; Potency, µM (top dose mostly 58.2 µM), hits mostly inhibitors; 360,000 compounds, 0.2% hits; further: nearly all actives have a fitted effect of over 45% in size
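AMA1 (3D7) with his tag at 25 nM final met compounds first, then biotinylated RON2 peptide at 25 nM; detection used donor plus acceptor beads, 10 µg/mL apiece, read by AlphaScreen after 30 min at room temperature.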
Each line names hits and unclear results; the compound was inactive in the other large screens. Unless noted, the call rests on the fitted dose curve; in most records, active means well fitted curve in the direction sought with a large enough effect; inconclusive means small, poorly fitted or top-dose-only effect, or another doubt; inactive means no such curve, though single readings can be large; an effect the other way counts as inactive or inconclusive.

Cc1ccc(N2CCN(C(=S)c3ccc(N(C)C)cc3)CC2)cc1	Cycloheximide cs 58.7, Shiga toxin inh active, AMA1 RON2 block inconclusive
COc1ccc(SCC(Cc2ccccc2)N2CCN(CC(C)C)CCC2=O)cc1 (stereo not drawn)	Cycloheximide cs 30, Shiga toxin inh 53 (no result: AmpC inh detg, SARS PLpro yeast, AmpC no deterg, AMA1 RON2 block)
CCOC(=O)Nc1nc(-c2ccc(Cl)cc2Cl)cs1	Cycloheximide cs 23.6, Shiga toxin inh 77.6
Cc1ccccc1-n1c(O)c(/C=C2/C(c3ccccc3)=Nc3ccccc32)c(=O)[nH]c1=O	Cycloheximide cs 54.2, Shiga toxin inh 85.6
O=C1c2ccccc2C(=O)N1CCCN1C(=O)c2ccccc2C1=O	none (no result: AmpC inh detg, SARS PLpro yeast, Cycloheximide cs, AmpC no deterg, Shiga toxin inh)
CCC1(CC)C(=O)C(C)(C)C(=O)OC1c1ccccn1 (stereo not drawn)	none
O=C(NN1C(=O)C2C3C=CC(C4CC34)C2C1=O)c1ccccc1Cl (stereo not drawn)	AmpC inh detg inconclusive
N#C/C(=C\c1ccc(OCC(N)=O)cc1)c1ccccc1	Cycloheximide cs 39, Shiga toxin inh 88
CCCNC(=O)c1ccc(-c2nc3ccccc3s2)s1	Cycloheximide cs 48.2
COc1ccc(Cl)cc1NC(=O)COC(=O)c1cc(NS(=O)(=O)c2cccs2)ccc1O	AmpC no deterg 20µM
O=C(Nc1ccc(Cc2ccncc2)cc1)c1cccs1	Cycloheximide cs 33.4, Shiga toxin inh 69.1
Cc1cc(C(=O)Nc2ccc(Cl)cc2)n(-c2ccccc2)n1	Cycloheximide cs 19.2
CCN(CC)c1ccc(/C=N/N2CCN(Cc3ccc(C)cc3C)CC2)c(O)c1	AMA1 RON2 block inconclusive
COc1ccccc1C(CCNCc1ccc(N(C)C)cc1)c1ccc(OC(C)C)cc1 (stereo not drawn)	AMA1 RON2 block 8.9µM
CS(=O)(=O)N1CCN(c2ncccn2)CC1	AmpC inh detg inconclusive
Cc1ccc(C)c(N2CCN(C(=O)c3csc(C)c3C)CC2)c1	none
COc1ccc(Cl)cc1NC(=O)CN(C)S(=O)(=O)c1cccs1	none
CC(C)c1ccc(NC(=O)C(c2ccccc2)N2CC(=O)Nc3ccccc32)cc1 (stereo not drawn)	Cycloheximide cs 32.8, Shiga toxin inh active
C/C(=N/NC(=O)CNC(=O)c1cccs1)c1ccco1	Shiga toxin inh 51
CCOC(=O)Cc1csc(NC(=O)/C=C/c2ccc(OC)cc2)n1	Cycloheximide cs 37, Shiga toxin inh 115
COc1ccc(C2=NOC(CN3C(=O)c4ccccc4S3(=O)=O)C2)cc1 (stereo not drawn)	Cycloheximide cs 64, Shiga toxin inh 125
COc1cc(C=NNC(=O)c2ccc(NS(=O)(=O)c3cccs3)cc2)cc(Br)c1O	none (no result: AmpC inh detg, Cycloheximide cs, Shiga toxin inh)
O=CC(Br)P(=O)(N1CCOCC1)N1CCOCC1 (stereo not drawn)	AmpC inh detg 56µM
CCCCCCn1c(=O)n2n(c1=O)[C@@H]1CN(S(=O)(=O)c3ccc(C)cc3)C[C@]1(O)[C@@H](OC(=O)NCc1ccccc1F)C2	none (no result: AmpC inh detg, SARS PLpro yeast, Cycloheximide cs, AmpC no deterg, Shiga toxin inh)
O=C(N/N=C/c1ccc2c(c1)OCO2)c1cccs1	Cycloheximide cs 56, Shiga toxin inh 68
CN(C)c1ccc(Nc2cc(Cl)ncn2)cc1	AmpC inh detg inconclusive, Cycloheximide cs 42 (no result: Shiga toxin inh)
CCNC1CCS(=O)(=O)C1 (stereo not drawn)	none
O=[N+]([O-])c1ccc(SCc2c(F)cccc2Cl)nc1	Cycloheximide cs 19, AMA1 RON2 block inconclusive
COc1cc(OC)cc(C(=O)Nc2ccc(Cn3ccnc3)cc2)c1	Cycloheximide cs 15.1
Cc1ccc(N2CCN(/N=C/c3ccccc3[N+](=O)[O-])CC2)cc1	AMA1 RON2 block inconclusive
CC1CCCCC1NS(=O)(=O)CCNC(=O)c1ccccc1 (stereo not drawn)	none (no result: Cycloheximide cs, Shiga toxin inh)
COc1ccccc1NC(=O)c1nnn(Cc2ccccc2)c1NC(=O)C(F)(F)F	none
COc1cccc(CCNC(=O)c2cc(COc3c(F)cccc3F)on2)c1	Cycloheximide cs 16.2
COc1ccc(NC(=O)CN(C)C(=O)c2ccc(OCc3ccccc3)c(OC)c2)cc1	none (no result: Cycloheximide cs, Shiga toxin inh)
COC(=O)C(NC=O)C(O)(Cc1ccccc1)C(F)(F)F (stereo not drawn)	Cycloheximide cs 56.5, Shiga toxin inh 73.7
Cc1ccccc1C(=O)N1CCC(C(=O)Nc2ccc(F)cc2)CC1	AmpC inh detg inconclusive
CN(C)c1cccc(-c2cc(Nc3ccc(C(C)(C)C)cc3)ncn2)c1	none (no result: AmpC inh detg, SARS PLpro yeast, Cycloheximide cs, AmpC no deterg, Shiga toxin inh)
Cc1ccc(N=Cc2ccccc2O)cc1Cl	none (no result: AmpC inh detg, SARS PLpro yeast, Cycloheximide cs, AmpC no deterg, Shiga toxin inh)
CCCNC(=O)Nc1nc2ccccc2s1	AmpC inh detg inconclusive, Cycloheximide cs 51.5, Shiga toxin inh 87.5
Cc1nc(Nc2ccccc2)sc1-c1ccccc1	Cycloheximide cs 35.0, Shiga toxin inh 87.9
Cc1cccc(C)c1NC(=O)c1cn(-c2ccccc2)nc1-c1ccccc1	none
CC1CN=C(Nc2cccc3ccccc23)S1 (stereo not drawn)	Cycloheximide cs 19
CCOc1ccc2nc(SCC(=O)N(C)C)[nH]c2c1	AmpC inh detg inconclusive, Cycloheximide cs 71, Shiga toxin inh 74
O=C(Nc1cccc(-c2nnc(-c3ccco3)o2)c1)C(c1ccccc1)c1ccccc1	none
CCOC(=O)c1sc(=NC(=O)c2ccc(C)c(C)c2)n(C)c1C	AmpC inh detg inconclusive, Cycloheximide cs 63.0, Shiga toxin inh 67.4
Cc1cccc(C)c1OCc1nc2ccccc2c(=O)n1/N=C/c1ccc(OCC(=O)O)cc1	none
O=C(Nc1nnc(-c2ccc(Cl)s2)o1)C1CCCCC1	none (no result: AmpC inh detg, SARS PLpro yeast, Cycloheximide cs, AmpC no deterg, Shiga toxin inh)
COc1ccc(N2CC(NC(=O)c3ccc(S(=O)(=O)N4CCCCC4)cc3)CC2=O)cc1OC (stereo not drawn)	none (no result: SARS PLpro yeast, Cycloheximide cs, AmpC no deterg, Shiga toxin inh, AMA1 RON2 block)
O=C(Nc1ccncc1)c1cn(-c2ccccc2)nc1-c1cccs1	Cycloheximide cs 44.2
C=CCNC(=O)c1ccc(NC(=O)C2=CSCCO2)cc1	Cycloheximide cs 23.3
COC(=O)CSc1ccsc1C(=O)O	none
Cc1cc(NC(=O)CCCN2C(=O)/C(=C\c3cccs3)SC2=S)no1	none
CCOC(=O)C1CCN(Cc2ccc(O)c3ncccc23)CC1	SARS PLpro yeast inconclusive, Cycloheximide cs 22, Shiga toxin inh 110, AMA1 RON2 block 9.5µM
Clc1ccc(CSc2ccc(-c3cccnc3)nn2)cc1	Cycloheximide cs 27
Nn1c(Cc2ccccc2)nc2ccccc2c1=O	none (no result: AmpC inh detg, SARS PLpro yeast, Cycloheximide cs, AmpC no deterg, Shiga toxin inh)
COc1ccc(NC(=O)c2[nH]c(C)c(C(C)=O)c2C)cc1Cl	Cycloheximide cs 60
CCC(C)[C@H](NC(=O)NCc1cccs1)C(=O)OC (stereo partly drawn)	none
O=[N+]([O-])c1ccccc1C=NN1CCCCCC1	AMA1 RON2 block 18µM (no result: AmpC inh detg, SARS PLpro yeast, Cycloheximide cs, AmpC no deterg, Shiga toxin inh)
